Screening data (PubChem BioAssay)
HT1080-NT tox: kills 2HG-producing HT-1080-NT fibrosarcoma cells; AID 686970; 360,000 tested, 1.6% active; Potency, µM (doses to about 46.1 µM), for inactives: top-dose activity, negative = less viability, usual class: cytotoxic; HT-1080-NT fibrosarcoma viability, CellTiter-Glo ATP luminescence, 48 h;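 note: NT is the 2HG producing partner of a matched IDH1 knockdown line; potency is the fitted concentration of half-maximal effect; 0% = DMSO-treated cells and -100% = media-only wells without cells; nearly all actives have a fitted effect of over 55% in size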
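Viability of the 2HG-overproducing fibrosarcoma line after 48 hours of compound exposure at 37 degrees C was determined by luminescence with CellTiter-Glo, and concentration-effect curves were then fitted and categorized.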
HT1080 IDH1KD tx: toxicity to HT-1080 IDH1 knockdown cells (counter line) | HT-1080 IDH1 knockdown viability, ATP luminescence, 48 h | Potency, µM (highest dose often 46.1 µM), for the others: at the top dose activity, negative = toxicity, hits mostly cytotoxic | 360,000 tested, 2% active | AID 686971;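 note: potency is the fitted concentration of half-maximal effect; 0% = DMSO wells and -100% = cell-free medium wells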
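Viability of IDH1-knockdown HT-1080 fibrosarcoma cells was assessed by CellTiter-Glo after 48 h at 37 °C with titrated compound; concentration-effect curves were classified by fit quality and response size.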
DT40 TDP1 no CPT: qHTS for Inhibitors of human tyrosyl-DNA phosphodiesterase 1 (TDP1): qHTS in cells in absence of CPT; DT40 Tdp1-/- hTDP1 cells, no CPT, ATP luminescence, 48 h; Potency, µM (top dose mostly 46.2 µM), inactives show at the highest dose activity change, negative = growth inhibition, hits mostly inhibitors; 420,000 tested, 15% active; note: potency is the fitted concentration of half-maximal effect; nearly all actives have a fitted effect of over 55% in size
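A cellular qHTS used chicken DT40 cells lacking endogenous Tdp1 but carrying stably transfected human TDP1. Compounds were applied without camptothecin, and cell growth kinetics were judged by ATP-dependent luminescence after ≥48 hr.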
IL1B secr inh: inflammasome signaling inhibition, IL-1 beta readout; THP-1 LPS/ATP IL-1B secretion, AlphaLISA, 16 h; hits give low values; activity change, % at 57.5 µM; 360,000 tested, 4.7% active; in the data active = activity change below about -50%; inconclusive = mostly about -30% to -49%
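Secreted IL-1B measured by AlphaLISA bead assay after 16 h compound exposure of THP-1 cells; compounds (final up to 57.5 uM) added 1 h before LPS (250 ng/mL) and ATP (1.25 mM) stimulation; lower signal means less secretion.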
DT40 TDP1 CPT: growth inhibition of DT40 Tdp1-/-;hTDP1 cells with camptothecin (screen for TDP1 inhibitors); 420,000 tested, 12% active; Potency, µM (titrated, usually from 46.2 µM), for the others: top-dose activity change, negative = growth inhibition, hits mostly inhibitors; AID 686979; chicken DT40 Tdp1-/-;hTDP1 cells + 20 nM CPT, ATP luminescence, 48 h; note: potency is the fitted concentration of half-maximal effect; nearly all actives have a fitted effect of over 55% in size
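Cell growth measured by CellTiter-Glo luminescence after a minimum 48 h, 37 C compound exposure with 20 nM CPT in Tdp1-knockout DT40 cells stably expressing hTDP1, seeded 400/well; qHTS titration format.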
12-LOX inh: blocks human arachidonate 12S-lipoxygenase; purified 12hLO, xylenol orange hydroperoxide absorbance; Potency, µM (series often up to 108 µM), for the others: top-dose activity change, negative = inhibition, actives largely listed as inhibitors; AID 1671190; P18054; 580,000 tested, 1.1% active; note: potency is the fitted concentration of half-maximal effect
Target sequence (P18054 whole entry, looked up): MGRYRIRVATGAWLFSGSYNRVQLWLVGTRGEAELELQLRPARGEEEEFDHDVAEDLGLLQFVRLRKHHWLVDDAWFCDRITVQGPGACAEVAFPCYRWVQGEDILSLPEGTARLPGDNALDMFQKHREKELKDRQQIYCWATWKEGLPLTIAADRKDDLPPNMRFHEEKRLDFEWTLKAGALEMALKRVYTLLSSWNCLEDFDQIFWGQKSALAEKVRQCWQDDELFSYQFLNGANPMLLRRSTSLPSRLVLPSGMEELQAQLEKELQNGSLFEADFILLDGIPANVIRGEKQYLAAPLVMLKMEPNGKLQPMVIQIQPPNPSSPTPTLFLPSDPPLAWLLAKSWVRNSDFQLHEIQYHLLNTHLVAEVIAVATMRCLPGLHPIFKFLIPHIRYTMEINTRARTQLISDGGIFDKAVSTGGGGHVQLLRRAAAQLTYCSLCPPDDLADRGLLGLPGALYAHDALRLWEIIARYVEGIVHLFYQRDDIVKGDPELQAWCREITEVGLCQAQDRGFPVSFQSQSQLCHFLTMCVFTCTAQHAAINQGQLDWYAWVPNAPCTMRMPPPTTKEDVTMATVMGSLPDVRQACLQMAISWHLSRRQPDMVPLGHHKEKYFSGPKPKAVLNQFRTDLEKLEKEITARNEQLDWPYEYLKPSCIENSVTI
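Hydroperoxide product was detected by ferrous iron/xylenol orange as the 573 to 405 nm absorbance ratio. Arachidonic acid at 40 uM (final) was turned over for 30 min at room temperature by 150 nM human 12hLO, pH 7.0 Hepes buffer, after 15 min compound preincubation.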
* hit, by the source's call; i = inactive; ? = inconclusive; / = no result shown; [ ] = dose if it differs, or a comment. The sample as a whole holds a higher share of hits than the screen did. Unless noted, calls come from the whole dose curve; as a rule, active = well fitted curve in the direction sought with a large enough effect; inconclusive = small, poorly fitted or top-dose-only effect, or another doubt; inactive = no such curve, though single readings can be large; an effect the other way counts as inactive or inconclusive. Unless noted, % is set by controls: 0 for no effect and ±100 for the full control effect.

SMILES	HT1080-NT tox	HT1080 IDH1KD tx	DT40 TDP1 no CPT	IL1B secr inh	DT40 TDP1 CPT	12-LOX inh
CCOC(=O)C1(CCc2ccccc2)CCN(Cc2cc(OC)c(OC)cc2OC)CC1	?	-1%	21µM*	-54*	21µM*	0%
CCn1ncc(NC(=O)Cn2cc(-c3ncnc4ccsc34)cn2)n1	/	/	/	/	/	31%
CN(C)c1ccc(CNC(=O)CCn2c(=O)c3cccn3c3ccc(F)cc32)cc1	/	/	-15%	/	-5%	?
Cc1ccc(-c2cn3c(n2)sc2cc(C(=O)NCCCN4CCCCCC4)ccc23)cc1	/	/	1.6µM*	/	1.6µM*	?
CC1(C)CC(Nc2nc(-c3ccncc3)nc3ccccc23)CC(C)(C)N1	/	/	/	/	/	3%
Cc1cc(C)c2ccc3c(C)c(C)nc3c2[nH]1	?	?	21µM*	-1	?	8%
Cn1c2ccccc2c2cc(/C=N/NC(=O)c3ccc(O)cc3O)ccc21	-29%	?	?	0	?	/
CC(Oc1ccc(F)cc1)C(=O)Nc1nc(-c2ccccn2)cs1 (stereo not given)	?	?	5.2µM*	-102*	1.3µM*	9%
CCOC(=O)c1cc2c(=O)n3ccccc3nc2n(CCCOC)c1=NC(=O)c1ccncc1	2%	9%	-30%	-3	-4%	-24%
COc1cc(NC(=O)CCc2c(C)nc3c(c(C)nn3-c3ccccc3)c2C)cc(OC)c1OC	/	/	12µM*	/	15µM*	-6%
COc1ccc(-c2cn(Cc3ccc([N+](=O)[O-])cc3)nn2)cc1	0%	-3%	?	29	?	23%
COc1cccc(-c2cnc3c(NC=O)cc(-c4cc(C)c(O)c(C)c4)cn23)c1	?	?	4.6µM*	25	3.7µM*	?
COc1ccc(-n2cnnc2SCC(=O)c2cc(C)n(Cc3cccs3)c2C)cc1	-4%	1%	-11%	-65*	-9%	0%
Cc1ccc(S(=O)(=O)N2CCN(c3ncnc4c3cnn4-c3ccccc3)CC2)cc1	8%	9%	-17%	-2	-1%	29%
CCOC(=O)C1CCN(c2nc(C)nc3c2oc2ccccc23)CC1	3%	-11%	23µM*	4	23µM*	?
COc1cccc(C2C3=C(N=c4s/c(=C\c5cccc(O)c5)c(=O)n42)c2ccccc2CC3)c1OC (stereo not given)	-23%	?	?	-57*	-116%	?
C/C=C1\NC(=O)[C@H](CC(N)=O)N(C)C(=O)C([C@@H](C)O)NC(=O)C(CCCc2ccc(OC)cc2)NC(=O)[C@H](C(C)C)NC(=O)/C(=C\C)NC(=O)[C@H](O)[C@@H](C[C@@H](O)CCCCCCC)NC(=O)[C@H](C)NC(=O)CN(C)C(=O)[C@H](CCC(N)=O)NC1=O (stereo not given in full)	-29%	?	8.2µM*	50	7.3µM*	8%
CC(C)(C)C(=O)NC(=S)Nc1sc2c(c1C#N)CCCCC2	-20%	-24%	23µM*	-3	?	-14%
O=C(/C=C/c1ccc(Cl)cc1)N(Cc1cccs1)C1CCS(=O)(=O)C1 (stereo not given)	-2%	-12%	?	-9	?	?
COC(=O)c1cc(-c2c(C)oc3cc(OC)ccc3c2=O)c(C)o1	7%	4%	18µM*	0	12µM*	-4%
Cc1nccc(-c2cccc(N/N=C(\C#N)C(=O)c3ccccc3)c2)n1	?	?	10µM*	4	21µM*	224%
CCc1cc2c(=O)c(-c3nc4ccccc4n3C)c(C)oc2c(CN2CCOCC2)c1O	-15%	-27%	9.2µM*	-16	8.2µM*	9%
COc1ccc(-c2cn3c(C)c(C(=O)Nc4cc(NC(C)=O)ccc4OC)sc3n2)cc1	?	?	9.2µM*	5	13µM*	-4%
Cc1cc(C)cc(NC(=O)OCCN2CCN(Cc3ccccc3)CCC2=O)c1	-1%	0%	23µM*	-1	-23%	11%
O=C(CCl)N1c2ccccc2Oc2ccc3ccccc3c21	?	16µM*	1.5µM*	?	5.2µM*	?
SMILES	HT1080-NT tox	HT1080 IDH1KD tx	DT40 TDP1 no CPT	IL1B secr inh	DT40 TDP1 CPT	12-LOX inh
CC[C@@H](C)[C@H](CNC)NC[C@@H](Cc1cccc2ccccc12)NCCc1cccc(C(F)(F)F)c1	?	?	?	-24	23µM*	?
COc1ccc(CNC(=O)CCCN2C(=O)CSc3c2c(C)nn3-c2ccccc2)cc1	/	/	?	/	?	-20%
CCCn1nc(C(=O)OCC(=O)N(C)Cc2ccco2)c2ccccc2c1=O	/	/	/	/	/	-16%
CC(C)c1ccccc1NC(=O)Cn1c(-c2ccccc2Cl)nc2ccccc21	-9%	-8%	-5%	9	-21%	-7%
Cc1ccc2c(c1)[nH]c1c(=O)n(Cc3ccco3)cnc12	17%	?	-29%	?	?	30%
Nc1ncnc2c1ncn2[C@@H]1O[C@H](CO)[C@@H](O)[C@@H]1O	16%	-2%	0.37µM*	-3	0.46µM*	12%
O=C(NC(=S)Nc1ccccc1O)c1ccc(Cl)cc1Cl	-7%	?	29µM*	-78*	18µM*	?
O=C(COC(=O)C1CCN(/C=C/C(=O)C(F)(F)F)CC1)Nc1cccc(F)c1	0%	10%	-22%	28	4%	-28%
CCN(c1ccc(OC)cc1)S(=O)(=O)c1cc(-c2cc(C)no2)ccc1C	/	/	/	/	/	-4%
CCOc1ccccc1Nc1nnc(SCC(=O)N(C)C2CCS(=O)(=O)C2)s1 (stereo not given)	17%	20%	?	-61*	-21%	0%
COC(=O)c1ccc2nc(-c3ccc(C)cc3)c(Cc3ccsc3)n2c1	1%	-6%	21µM*	46	18µM*	40µM*
COc1c(C2=CC(=O)N(C)C2=O)c2c(n1C)C(=O)c1ccccc1C2=O	/	/	0.58µM*	/	0.52µM*	?
COc1ccc(NC(=O)CSc2nc(C3CC3)nc3ccccc23)c(OC)c1	-1%	-22%	23µM*	-59*	-20%	14%
CC1CCCCN1CCCNC(=O)c1ccc2c(c1)sc1nc(-c3ccc(F)cc3)cn12 (stereo not given)	/	/	3.3µM*	/	2.3µM*	-15%
CC(=O)Nc1cccc(-c2ccnc3c2CC(C)(C(=O)Nc2ccc(C(C)C)cc2)O3)c1 (stereo not given)	?	?	?	-60*	?	-22%
Cc1ccc(C)c(OCCCNCc2ccccc2)c1	1%	-1%	?	-16	?	?
Cc1ccc(S(=O)(=O)N2CCN(CC(=O)Nc3ccc4c(c3)CCC4)CC2)cc1C	4%	11%	-84%	3	-72%	-20%
